Screens: PubChem BioAssay, National Center for Advancing Translational Sciences (NCATS)
A selection: hits, their analogues and other compounds. The true share with any hit is near 10%.
HP1b chromo inh: blocks HP1-beta chromodomain binding to methylated histone tails; P83916; AlphaScreen HP1-beta / biotin-H3K9me3 peptide binding; Potency, µM (highest dose often 114 µM), inactives show at the highest dose activity change, negative = inhibition, actives largely listed as inhibitors; hit rate 0.56% among 390,000; AID 540317; note: nearly all actives have a fitted effect of over 70% in size
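Compound inhibition of the preformed complex between 50 nM HP1-beta and 50 nM biotinylated H3K9me3 peptide was read by AlphaScreen. Buffer was PBS pH 7.4 with 0.01% Tween-20. Incubations ran 30 min at room temperature, with 10 ug/mL donor/acceptor beads.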
BAZ2B inh: BAZ2B (human) inhibition | AID 504333 | Potency, µM (titrated, usually from 114 µM), without a hit: at the top dose activity change, negative = inhibition, actives largely listed as inhibitors | hit rate 4.4% among 360,000 | AlphaScreen BAZ2B-H3K14Ac peptide displacement | Q9UIF8; note: % is set by controls: 0 for no effect and ±100 for the full control effect; nearly all actives have a fitted effect of over 60% in size
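In this displacement format the biotinylated H3(5-23) peptide acetylated at Lys14 serves as ligand at 50 nM, with BAZ2B at 50 nM in PBS pH 7.4 containing 0.01% Tween-20. Donor and acceptor beads are 10 ug/mL final.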
JMJD2A Tudor: blocks the human JMJD2A Tudor domain; O75164; AlphaScreen JMJD2A-Tudor / H3K4me3 peptide binding; Potency, µM (highest dose often 114 µM), inactives show at the highest dose activity change, negative = inhibition, hits mostly inhibitors; hit rate 4.4% among 390,000; note: % is set by controls: 0 for no effect and ±100 for the full control effect; nearly all actives have a fitted effect of over 50% in size
G9a block: G9a (human) methyltransferase inhibition | Q96KQ7 | Potency, µM (titrated, usually from 102 µM), for inactives: top-dose activity, negative = inhibition, most hits filed as inhibitors | hit rate 8.8% among 350,000 | AID 504332 | G9a H3K9 monomethylation, AlphaScreen, 2 h; note: % is set by controls: 0 for no effect and ±100 for the full control effect; nearly all actives have a fitted effect of over 75% in size
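Quantitative HTS format: methyltransferase activity on a biotin-tagged H3K9 peptide is measured by AlphaScreen, using a rabbit anti-monomethyl-H3K9 antibody with streptavidin donor and anti-IgG acceptor beads. Final levels are 20 nM enzyme, 500 nM peptide, 20 uM SAM; 2 h RT.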
GLS inh: glutaminase GLS (human) inhibition | GLS enzymatic activity, qHTS titration | Potency, µM (series often up to 45.5 µM), without a hit: top-dose activity change, negative = inhibition, hits mostly inhibitors | O94925 | hit rate 0.21% among 410,000; note: % is set by controls: 0 for no effect and ±100 for the full control effect
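Enzyme dispensed in phosphate buffer (45 mM, pH 8.2, 0.02% Tween-20), compounds pinned in, then 1 mM L-glutamine solution and the glutamate oxidase–HRP–Amplex Red mix added; fluorescence read immediately and again after 30 min at room temperature.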
* = called active by the depositor; [ ] = another dose, or the depositor's remark. Calls come from the whole dose curve; as a rule, active = well fitted curve in the direction sought with a large enough effect; inconclusive = small, poorly fitted or top-dose-only effect, or another doubt; inactive = no such curve, though single readings can be large; an effect the other way counts as inactive or inconclusive. Potency is the fitted concentration of half-maximal effect.

Screening OCCNCCOCCOc1ccccc1-c1ccccc1 returned HP1b chromo inh inconclusive, BAZ2B inh inconclusive, JMJD2A Tudor 3.2µM*, G9a block 8.9µM* and GLS inh -10%.
COc1ccc(C(=O)Nc2nc3ccccc3s2)c(OC)c1 was read as HP1b chromo inh 15%, BAZ2B inh -17%, JMJD2A Tudor 20µM*, G9a block -17% and GLS inh inconclusive.
COc1cccc(N2C(=O)C3C(C2=O)C3(c2ccccc2)c2ccccc2)c1 (stereo not given) was read as HP1b chromo inh 9%, BAZ2B inh -15%, JMJD2A Tudor -13%, G9a block 3% and GLS inh 0%.
`CCCCOC(=O)c1ccc(NC(=O)Cn2nnc3sc4c(c3c2=O)CCCC4)cc1` gave HP1b chromo inh 3%, BAZ2B inh -8%, JMJD2A Tudor -30%, G9a block -4%[59 µM] and GLS inh -5%.
CCOC(=O)c1ncccc1NC(=O)CC(=O)Nc1cccnc1C(=O)OCC was read as HP1b chromo inh 20%, JMJD2A Tudor 13µM* and GLS inh 10%.
CCOC(=O)c1cc(-c2ccc(OC)cc2)nn1-c1ccccc1C(=O)O was read as HP1b chromo inh inconclusive, BAZ2B inh inconclusive, JMJD2A Tudor inconclusive and GLS inh 11µM*.
Screening COc1ccc(N2CCN(CC(O)COc3ccc(C(C)C)c(C)c3)CC2)cc1 (stereo not given) returned HP1b chromo inh 5%, BAZ2B inh -38%, JMJD2A Tudor inconclusive, G9a block 6.3µM* and GLS inh 6%.
`CCOC(=O)COc1ccc(C(=O)CC)cc1OC` gave HP1b chromo inh 25%, BAZ2B inh -2%, JMJD2A Tudor 2%, G9a block 7% and GLS inh 2%.
Screening COc1ccc(C(=O)Nc2nc3ccccc3[nH]2)cc1S(=O)(=O)N1CCOCC1 returned HP1b chromo inh 27%, BAZ2B inh inconclusive, JMJD2A Tudor -27%, G9a block 47% and GLS inh 2%.
CCn1c(CC2C(=O)Nc3ccccc32)nc2ccccc2c1=O (stereo not given) was read as HP1b chromo inh -1%, BAZ2B inh -6%, JMJD2A Tudor -23%, G9a block -4%[59 µM] and GLS inh -1%.
`CCN1CCN(C(=S)c2ccc(OC)cc2)CC1` gave HP1b chromo inh -14%, BAZ2B inh -2%, JMJD2A Tudor -25%, G9a block 11µM* and GLS inh 14%.
COc1ccc(C)cc1NC(=O)C(c1ccccc1)N1CCN(CC(=O)N2CCCC2)CC1 (stereo not given) was read as HP1b chromo inh 16%, BAZ2B inh 1%, JMJD2A Tudor -6%, G9a block inconclusive and GLS inh -4%.
For CN(C)S(=O)(=O)c1cccc(NC(=O)c2cccc(S(=O)(=O)N3CCCCC3)c2)c1 the results were HP1b chromo inh 16%, BAZ2B inh 3%, JMJD2A Tudor -21%, G9a block 50µM* and GLS inh 2%.
CC1CCCN(c2nc3ccccc3nc2C(C#N)S(=O)(=O)c2ccccc2)C1 (stereo not given) was read as HP1b chromo inh 36%, BAZ2B inh inconclusive, JMJD2A Tudor -17%, G9a block inconclusive and GLS inh 19%.
For O=C1CSC(=Nc2ccc(Cl)cc2)N1Cc1ccco1 the results were HP1b chromo inh 42%, BAZ2B inh 1%, JMJD2A Tudor -5%, G9a block 8%[59 µM] and GLS inh -1%.
CN(Cc1ccccc1)Cc1nc2c([nH]1)c(=O)[nH]c(=O)n2C was read as HP1b chromo inh 16%, BAZ2B inh 11%, JMJD2A Tudor 1µM*, G9a block 27%[12.7 µM] and GLS inh 5%.
`C/C(=N\Nc1ccccc1C)c1cccnc1` gave HP1b chromo inh 11%, BAZ2B inh inconclusive, JMJD2A Tudor 50µM*, G9a block 1.4µM* and GLS inh -25%.
For COc1cccc(/C=N/Nc2ncc(C)c(=O)[nH]2)c1OC the results were HP1b chromo inh 24%, BAZ2B inh -2%, JMJD2A Tudor -9%, G9a block 32µM* and GLS inh 12%.
CCCn1c(SCC(=O)N2CCN(c3ccc(OC)cc3)CC2)nc2c1c(=O)n(C)c(=O)n2C was read as HP1b chromo inh 27%, BAZ2B inh -27%, JMJD2A Tudor -20%, G9a block 50µM* and GLS inh 44%.
Screening Fc1ccc(CNc2ccc(N3CCN(Cc4ccccc4)CC3)cc2)cc1 returned HP1b chromo inh 22µM*, BAZ2B inh 10µM*, JMJD2A Tudor 20µM*, G9a block 13µM* and GLS inh 20%.
Cc1ccc(-c2csc(N3CCC(C(N)=O)(N4CCCCC4)CC3)n2)cc1 was read as HP1b chromo inh 18%, BAZ2B inh 4%, JMJD2A Tudor -1%, G9a block inconclusive and GLS inh 3%.
Screening CSCCC(NC(=O)c1cccc(S(=O)(=O)N2CCOCC2)c1)C(=O)Nc1ccc(F)cc1 (stereo not given) returned HP1b chromo inh 17%, BAZ2B inh -3%, JMJD2A Tudor -19%, G9a block 7.1µM* and GLS inh -1%.
CC1(C(=O)NCc2ccc(C(F)(F)F)cc2)CCN1C1Cc2ccccc2C1 (stereo not given) was read as GLS inh -1%.
Screening O=C1CN(C(=O)c2ccc(Cl)cc2Cl)C(c2ccc(F)cc2)c2cc(F)ccc2N1 (stereo not given) returned HP1b chromo inh 6%, BAZ2B inh -15%, JMJD2A Tudor -26%, G9a block -17%[59 µM] and GLS inh -10%.
`COc1ccc(Cl)cc1-c1cc(C(=O)Nc2ccc(C(C)(C)C)cc2)[nH]n1` gave GLS inh 2%.
Cc1ccccc1NC(=O)CSc1nc2c(oc3ccccc32)c(=O)n1Cc1ccco1 was read as HP1b chromo inh 31%, BAZ2B inh 2%, JMJD2A Tudor -10%, G9a block -26%[59 µM] and GLS inh -11%.
Screening COc1cccc(C)c1NC(=O)C(OC(=O)CNC(=O)c1ccccc1)c1ccccc1 (stereo not given) returned JMJD2A Tudor -9%.
For Cc1cccc2cc3c(nc12)SC(=NCC1CCCO1)N(Cc1ccco1)C3 (stereo not given) the results were HP1b chromo inh inconclusive, BAZ2B inh inconclusive, JMJD2A Tudor 56µM*, G9a block 6.3µM* and GLS inh 1%.
`COc1ccc(OC)c(NC(=O)NCCc2c[nH]c3ccccc23)c1` gave HP1b chromo inh -13%, BAZ2B inh inconclusive, JMJD2A Tudor -32%, G9a block 79µM* and GLS inh 6%.
Screening O=C(C1CCCN(S(=O)(=O)c2ccc(F)cc2)C1)N1CCOCC1 (stereo not given) returned HP1b chromo inh 16%[57 µM], JMJD2A Tudor -18% and GLS inh 6%.
